High-throughput results: PubChem, National Center for Advancing Translational Sciences (NCATS)
Compounds with a hit are over-represented: about 1.2% of the library has one in this group of screens.
PI4K2A block = qHTS for small molecular inhibitors of PI4K2A. Phosphatidylinositol 4-kinase type 2-alpha (Homo sapiens), Q9BTU6. purified PI4K2A, ADP-Glo luminescence, 1 h; active compounds read low. activity change, negative = inhibition, % at 76.9 µM. 420,000 compounds, 0.13% hits. AID 1346378, 2018; in the data active means activity change below about -50%;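 further: -100% = wells without enzyme as full effect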
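In this quantitative HTS, ADP production by PI4K2A was quantified luminescently after 1 h at ambient temperature; 100 microM adenosine served as plate-quality control.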
TrxR1 inh = qHTS Assay for Inhibitors of Mammalian Selenoprotein Thioredoxin Reductase 1 (TrxR1): qHTS; Thioredoxin reductase 1, cytoplasmic (Rattus norvegicus), O89049; recombinant rTrxR1, NADPH fluorescence consumption, selenite substrate; Potency, µM (series often up to 114 µM), for the others: at the top dose activity change, negative = inhibition, hits mostly inhibitors; 390,000 compounds, 1% hits; further: potency means the concentration at half of the fitted maximal effect; nearly all actives have a fitted effect of over 65% in size
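Rat TrxR1 (90 nM in the dispensed reagent) was pre-reduced with 400 uM NADPH for 5 min at room temperature, then incubated with compound for 15 min. After 400 uM selenite was added, NADPH fluorescence (Ex 340/Em 450 nm) was followed for 8 min.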
PKM2 act = qHTS Assay for Activators of Human Muscle isoform 2 Pyruvate Kinase | Pyruvate kinase PKM (Homo sapiens), P14618 | purified PKM2, Kinase-Glo ATP luminescence, activation; response scale: 0% is enzyme alone, no compound | Potency, µM (doses to about 57.5 µM), inactives show top-dose activation, actives largely listed as activators | 260,000 compounds, 0.34% hits | AID 1631, 2009; further: potency means the concentration at half of the fitted maximal effect; nearly all actives have a fitted effect of over 55% in size
Target sequence (P14618 whole entry, looked up, canonical isoform): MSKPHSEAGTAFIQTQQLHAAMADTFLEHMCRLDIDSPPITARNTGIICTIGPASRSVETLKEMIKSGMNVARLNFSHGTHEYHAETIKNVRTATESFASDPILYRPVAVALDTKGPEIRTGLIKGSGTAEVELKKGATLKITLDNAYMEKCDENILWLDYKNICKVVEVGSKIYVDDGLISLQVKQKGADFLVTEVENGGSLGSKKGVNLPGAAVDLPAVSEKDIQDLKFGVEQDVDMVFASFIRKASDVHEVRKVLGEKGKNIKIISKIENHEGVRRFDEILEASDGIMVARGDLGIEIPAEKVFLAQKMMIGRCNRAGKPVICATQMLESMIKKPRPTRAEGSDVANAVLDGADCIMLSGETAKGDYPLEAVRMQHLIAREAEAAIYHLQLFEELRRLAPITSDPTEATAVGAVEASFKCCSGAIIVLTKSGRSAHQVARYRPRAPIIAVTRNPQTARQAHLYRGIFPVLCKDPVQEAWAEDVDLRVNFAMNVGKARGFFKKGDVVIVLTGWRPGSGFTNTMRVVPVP
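ATP formation by purified human PK-M2, quantified via coupled luciferase luminescence after 1 h at room temperature with 0.1 mM ADP and 0.5 mM PEP final.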
GALK inh = qHTS Assay for Inhibitors of Human Galactokinase (GALK) | 270,000 compounds, 0.007% hits | Purified GALK, Kinase-Glo residual ATP luminescence | Potency, µM (series often up to 57.5 µM), for the others: at the top dose activity change, negative = inhibition, hits mostly inhibitors | P51570; further: potency means the concentration at half of the fitted maximal effect
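Kinase-Glo Plus luminescence measured ATP left after a 1 h room-temperature reaction. The reaction used 5 nM GALK, 100 uM galactose and 35 uM ATP at pH 8.0 (20 mM HEPES, 5 mM MgCl2, 60 mM NaCl, 1 mM DTT, 0.01% BSA).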
TrxR1 substrate = qHTS Assay for Substrates of Mammalian Selenoprotein Thioredoxin Reductase 1 (TrxR1): qHTS | Thioredoxin reductase 1, cytoplasmic (Rattus norvegicus), O89049 | purified TrxR1 substrate turnover, NADPH consumption readout | Potency, µM (series often up to 114 µM), inactives show at the top dose activity change, negative = substrate turnover | 390,000 compounds, 0.01% hits; further: potency means the concentration at half of the fitted maximal effect; nearly all actives have a fitted effect of over 50% in size
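Rat TrxR1, dispensed at 90 nM, was prereduced with 400 uM NADPH (final) for 5 min at ~22 deg C, then incubated with compound 15 min before 400 uM selenite. A first-read NADPH fluorescence drop versus no-compound background flagged substrates.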
* = called active by the depositor; [ ] = another dose, or the depositor's remark. Unless noted, the call rests on the fitted dose curve; in most records, active means well fitted curve in the direction sought with a large enough effect; inconclusive means small, poorly fitted or top-dose-only effect, or another doubt; inactive means no such curve, though single readings can be large; an effect the other way counts as inactive or inconclusive. Unless noted, on the % scale 0 is the no-effect control and ±100 the full control effect.

Cc1ccc(Cl)c2c1N[C@@H](c1ccc(C(=O)O)cc1)[C@H]1CC=C[C@@H]21 was read as PI4K2A block -14, TrxR1 inh -3% and TrxR1 substrate 0%.
Screening O=C(NCCc1ccc(Cl)cc1)C1CCN(S(=O)(=O)c2ccc3[nH]ccc3c2)CC1 returned PI4K2A block 0, TrxR1 inh 14%[57.1 µM] and TrxR1 substrate 1%[57.1 µM].
COc1ccc(C(C)=O)cc1COC(=O)c1cc(=O)c2ccccc2o1 was read as PI4K2A block 1, TrxR1 inh 13µM*, PKM2 act 3%, GALK inh 15% and TrxR1 substrate 13%[0.0914 µM].
`CC(=O)N1CCc2cc(S(=O)(=O)Nc3cccc(C(F)(F)F)c3)ccc21` gave PI4K2A block 5, TrxR1 inh -10%, PKM2 act 25µM*, GALK inh 1% and TrxR1 substrate -12%.
COC(=O)c1ccccc1NC(=O)CCCn1c(=O)c2cccn2c2cccnc21 was read as PI4K2A block 1, TrxR1 inh 11% and TrxR1 substrate 1%.
Screening Cc1ccc(S(=O)(=O)N2CCN(C(=O)CCN3C(=O)c4ccccc4C3=O)CC2)cc1C returned PI4K2A block 3, TrxR1 inh 6%[57.1 µM], PKM2 act 5.6µM*, GALK inh 2% and TrxR1 substrate -10%.
For CCOC(=O)C1=C(C)Nc2nnnn2C1c1cccc(OC)c1OC (stereo unspecified) the results were PI4K2A block 2, TrxR1 inh -8%, PKM2 act 16µM*, GALK inh 2% and TrxR1 substrate -5%.
CC1CCCC(NC(=O)CSC2CCCCC2)C1C (stereo unspecified) was read as PI4K2A block 3, TrxR1 inh 6%[57.1 µM], PKM2 act 4%, GALK inh 2% and TrxR1 substrate 6%[57.1 µM].
O=C(COC(=O)c1ccc(NS(=O)(=O)c2cccs2)cc1O)NCc1ccccc1 was read as PI4K2A block -1, TrxR1 inh 3%[57.1 µM], PKM2 act 22µM*, GALK inh 4% and TrxR1 substrate -6%[57.1 µM].
For CN(CCO)c1cc(Sc2nc3ccccc3s2)c2nonc2c1[N+](=O)[O-] the results were PI4K2A block -20, TrxR1 inh 0.35µM*, PKM2 act inconclusive, GALK inh 0% and TrxR1 substrate -7%.
For CN(C)CCCNC(=O)c1cc(C(=O)C2CCCCC2)c[nH]1 the results were PI4K2A block 12, TrxR1 inh 17%, PKM2 act -3%, GALK inh 2% and TrxR1 substrate 6%[57.1 µM].
Cc1ccc(NC2C(=O)NC(=O)NC2=O)cc1 was read as PI4K2A block -59*, TrxR1 inh -8%[2.29 µM] and TrxR1 substrate -12%[57.1 µM].
Screening CC(Sc1ccc([N+](=O)[O-])cn1)C(=O)Nc1nccs1 (stereo unspecified) returned PI4K2A block -7, TrxR1 inh -22%, PKM2 act 6.3µM*, GALK inh 15% and TrxR1 substrate 2%.
Screening CN(CCc1ccccn1)C(=O)c1ccc(Sc2ccccc2Cl)c([N+](=O)[O-])c1 returned PI4K2A block -1.
COc1ccc2c(Sc3ccc(Cl)cc3)c(C(=O)NCCCN3CCCCC3)[nH]c2c1 was read as PI4K2A block 5, TrxR1 inh 24% and TrxR1 substrate 2%.
For CC(C)(C)C(=O)/C(C#N)=C/c1cccs1 the results were PI4K2A block 0, TrxR1 inh -1%[57.1 µM], PKM2 act 0% and TrxR1 substrate -5%[57.1 µM].
For Cc1cccc[n+]1CCCCCCCCCC[n+]1ccccc1C the results were PI4K2A block -1, TrxR1 inh 16%, PKM2 act -6%, GALK inh 5% and TrxR1 substrate 10%[57.1 µM].
Screening O=C(NCCOC(=O)c1ccc(S(=O)(=O)N2CCOCC2)cc1)c1cccnc1 returned PI4K2A block -6, TrxR1 inh 17%[57.1 µM], PKM2 act 10%, GALK inh -2% and TrxR1 substrate 16%[57.1 µM].
For O=[N+]([O-])c1cccc(Cl)c1NCCNS(=O)(=O)c1ccc(Cl)cc1 the results were PI4K2A block -2, TrxR1 inh -8%[57.1 µM], PKM2 act 23%, GALK inh 1% and TrxR1 substrate 0%[57.1 µM].
For COC(=O)c1c(-c2cccs2)csc1NC(=O)COc1ccc(C(C)(C)C)cc1 the results were PI4K2A block -7, TrxR1 inh 10% and TrxR1 substrate 0%.
For COc1ccc(C(C)=O)cc1COc1ccccc1[N+](=O)[O-] the results were PI4K2A block -5, TrxR1 inh 35µM*, PKM2 act 1%, GALK inh 1% and TrxR1 substrate -11%.
CCCn1cc(S(=O)(=O)c2ccc(OC)cc2)c(=O)c2cc(F)c(N3CCCCCC3)cc21 was read as PI4K2A block -2, TrxR1 inh -7% and TrxR1 substrate -2%.
For O=[N+]([O-])c1ccc(O/N=[N+](\[O-])N2CCN(c3ncccn3)CC2)c([N+](=O)[O-])c1 the results were TrxR1 inh 14µM* and TrxR1 substrate 10%[0.457 µM].
Screening CCc1c(C)sc(NC(=O)c2noc(C)c2[N+](=O)[O-])c1C#N returned PI4K2A block -5, TrxR1 inh 13µM*, PKM2 act 6%, GALK inh -1% and TrxR1 substrate -9%.
